Laboratory results published in PMC8384837, “Expanding the binding specificity for RNA recognition by a PUF domain”.
Changes are numbered by the printed parent chain.

What was measured:
Assay in all cases: yeast three-hybrid, YBZ-1, SC-Leu-His + 0.5 mM 3-AT, 4 days
Conditions in all cases: tags: N-Gal4 AD-HA kept; label: inside an RPR1-promoter hybrid RNA with tandem MS2 sites; ssRNA
PUM1 PUF domain R5-RQV = PUM1 PUF domain R5-RQV (Homo sapiens, UniProt Q14671 828-1176, C1007R;R1008Q;Q1011V)
Summary of the method: (§1)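 Pumilio-1 PUF domain libraries, randomized at the three base-contacting residues of each repeat, were co-expressed with matching RNA elements from a centromeric plasmid in strain YBZ-1, which carries a LexA–MS2 coat fusion and a HIS3 reporter. Transformants grew for four days on SC-Leu (input) or on SC-Leu-His + 0.5 mM 3-AT (selection), and the repeat regions were PCR-amplified and Illumina-sequenced. The interaction score is the log change in variant frequency from input to selection. That logarithm is base 2, with a pseudocount of 1 where a variant was absent.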

PUM1 PUF domain R5-RQW = PUM1 PUF domain R5-RQW (Homo sapiens, UniProt Q14671 828-1176, C1007R;R1008Q;Q1011W)
Summary of the method: as §1

PUM1 PUF domain R5-CSR = PUM1 PUF domain R5-CSR (Homo sapiens, UniProt Q14671 828-1176, R1008S;Q1011R)
Summary of the method: as §1

PUM1 PUF domain R3-RPA = PUM1 PUF domain R3-RPA (Homo sapiens, UniProt Q14671 828-1176, C935R;R936P;Q939A)
Summary of the method: as §1

PUM1 PUF domain R3-AFG = PUM1 PUF domain R3-AFG (Homo sapiens, UniProt Q14671 828-1176, C935A;R936F;Q939G)
Summary of the method: as §1

PUM1 PUF domain R7-RPI = PUM1 PUF domain R7-RPI (Homo sapiens, UniProt Q14671 828-1176, S1079R;N1080P;E1083I)
Summary of the method: as §1

PUM1 PUF domain R1-KKR = PUM1 PUF domain R1-KKR (Homo sapiens, UniProt Q14671 828-1176, S863K;R864K;Q867R)
Summary of the method: as §1

PUM1 PUF domain R1-RWQ = PUM1 PUF domain R1-RWQ (Homo sapiens, UniProt Q14671 828-1176, S863R;R864W)
Summary of the method: as §1

PUM1 PUF domain R6-QWG = biological target: T1, PUM1 PUF domain R6-QWG (Homo sapiens, UniProt Q14671 828-1176, N1043Q;Y1044W;Q1047G)
T1 sequence: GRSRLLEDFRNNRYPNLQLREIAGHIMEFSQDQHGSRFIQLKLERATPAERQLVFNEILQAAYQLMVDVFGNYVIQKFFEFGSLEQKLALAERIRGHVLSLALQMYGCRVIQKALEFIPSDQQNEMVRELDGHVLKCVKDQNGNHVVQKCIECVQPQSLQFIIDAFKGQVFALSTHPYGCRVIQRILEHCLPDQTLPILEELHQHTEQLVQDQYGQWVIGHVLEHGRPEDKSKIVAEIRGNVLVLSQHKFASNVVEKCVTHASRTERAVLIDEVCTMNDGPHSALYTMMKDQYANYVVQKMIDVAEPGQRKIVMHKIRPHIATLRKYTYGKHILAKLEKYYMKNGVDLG
Summary of the method: as §1

PUM1 PUF domain R6-TYR = biological target: T2, PUM1 PUF domain R6-TYR (Homo sapiens, UniProt Q14671 828-1176, N1043T;Q1047R)
T2 sequence: T1 sequence with Q216T, W217Y, G220R
Summary of the method: as §1

PUM1 PUF domain R4-TRT = PUM1 PUF domain R4-TRT (Homo sapiens, UniProt Q14671 828-1176, N971T;H972R;Q975T)
Summary of the method: as §1

PUM1 PUF domain R4-ARA = PUM1 PUF domain R4-ARA (Homo sapiens, UniProt Q14671 828-1176, N971A;H972R;Q975A)
Summary of the method: as §1

PUM1 PUF domain R8-PRR = PUM1 PUF domain R8-PRR (Homo sapiens, UniProt Q14671 828-1176, N1122P;Y1123R;Q1126R)
Summary of the method: as §1

PUM1 PUF domain R3-TSE = PUM1 PUF domain R3-TSE (Homo sapiens, UniProt Q14671 828-1176, C935T;R936S;Q939E)
Summary of the method: as §1

PUM1 PUF domain R5-GVD = PUM1 PUF domain R5-GVD (Homo sapiens, UniProt Q14671 828-1176, C1007G;R1008V;Q1011D)
Summary of the method: as §1

PUM1 PUF domain R5-LNT = PUM1 PUF domain R5-LNT (Homo sapiens, UniProt Q14671 828-1176, C1007L;R1008N;Q1011T)
Summary of the method: as §1

PUM1 PUF domain R7-GVD = PUM1 PUF domain R7-GVD (Homo sapiens, UniProt Q14671 828-1176, S1079G;N1080V;E1083D)
Summary of the method: as §1

PUM1 PUF domain R6-HWC = biological target: T3, PUM1 PUF domain R6-HWC (Homo sapiens, UniProt Q14671 828-1176, N1043H;Y1044W;Q1047C)
T3 sequence: T1 sequence with Q216H, G220C
Summary of the method: as §1

PUM1 PUF domain R8-KRY = PUM1 PUF domain R8-KRY (Homo sapiens, UniProt Q14671 828-1176, N1122K;Y1123R;Q1126Y)
Summary of the method: as §1

PUM1 PUF domain R4-SRR = PUM1 PUF domain R4-SRR (Homo sapiens, UniProt Q14671 828-1176, N971S;H972R;Q975R)
Summary of the method: as §1

Sequence: GGCUAGAACUAGUGGAUCCCCCGGCGCCCGGCGGCUCGAGCCCGGGUAAGUGUCAAUAGUCUGCAUGCCGCCGGGCGCCAUGCCUGCAGGUCGACUCUAGAAAACAUG
- binding signal (PUM1 PUF domain R5-RQV): 4.73 log2 enrichment (interaction score)
- binding signal (PUM1 PUF domain R5-RQW): 1.8 log2 enrichment (interaction score)
- binding signal (PUM1 PUF domain R5-CSR): 4.8 log2 enrichment (interaction score)

Sequence: GGCUAGAACUAGUGGAUCCCCCGGCGCCCGGCGGCUCGAGCCCGGGUAAGUGUAAUUAGUCUGCAUGCCGCCGGGCGCCAUGCCUGCAGGUCGACUCUAGAAAACAUG
- binding signal (PUM1 PUF domain R3-RPA): 3.99 log2 enrichment (interaction score)
- binding signal (PUM1 PUF domain R3-AFG): 1.51 log2 enrichment (interaction score)

Sequence: GGCUAGAACUAGUGGAUCCCCCGGCGCCCGGCGGCUCGAGCCCGGGUAAGUCUAAAUAGUCUGCAUGCCGCCGGGCGCCAUGCCUGCAGGUCGACUCUAGAAAACAUG
- binding signal (PUM1 PUF domain R7-RPI): 0.71 log2 enrichment (interaction score)

Sequence: GGCUAGAACUAGUGGAUCCCCCGGCGCCCGGCGGCUCGAGCCCGGGUAAGUGUAAAUUGUCUGCAUGCCGCCGGGCGCCAUGCCUGCAGGUCGACUCUAGAAAACAUG
- binding signal (PUM1 PUF domain R1-KKR): 7.39 log2 enrichment (interaction score)
- binding signal (PUM1 PUF domain R1-RWQ): 7.23 log2 enrichment (interaction score)

Sequence: GGCUAGAACUAGUGGAUCCCCCGGCGCCCGGCGGCUCGAGCCCGGGUAAGUGUAAAUAGUCUGCAUGCCGCCGGGCGCCAUGCCUGCAGGUCGACUCUAGAAAACAUG
- binding signal (PUM1 PUF domain R6-QWG): 5.49 log2 enrichment (interaction score)
- binding signal (PUM1 PUF domain R6-TYR): 5.51 log2 enrichment (interaction score)
- binding signal (PUM1 PUF domain R3-RPA): 0.97 log2 enrichment (interaction score)
- binding signal (PUM1 PUF domain R4-TRT): 2.59 log2 enrichment (interaction score)
- binding signal (PUM1 PUF domain R3-AFG): 3.62 log2 enrichment (interaction score)
- binding signal (PUM1 PUF domain R4-ARA): 3.7 log2 enrichment (interaction score)
- binding signal (PUM1 PUF domain R5-CSR): 1.42 log2 enrichment (interaction score)
- binding signal (PUM1 PUF domain R8-PRR): 3.57 log2 enrichment (interaction score)

Sequence: GGCUAGAACUAGUGGAUCCCCCGGCGCCCGGCGGCUCGAGCCCGGGUAAGUGUAAAUCGUCUGCAUGCCGCCGGGCGCCAUGCCUGCAGGUCGACUCUAGAAAACAUG
- binding signal (PUM1 PUF domain R1-KKR): 6.78 log2 enrichment (interaction score)
- binding signal (PUM1 PUF domain R1-RWQ): 6.93 log2 enrichment (interaction score)

Sequence: GGCUAGAACUAGUGGAUCCCCCGGCGCCCGGCGGCUCGAGCCCGGGUAAGUGUAAGUAGUCUGCAUGCCGCCGGGCGCCAUGCCUGCAGGUCGACUCUAGAAAACAUG
- binding signal (PUM1 PUF domain R3-TSE): 4.66 log2 enrichment (interaction score)
- binding signal (PUM1 PUF domain R3-AFG): 0.76 log2 enrichment (interaction score)

Sequence: GGCUAGAACUAGUGGAUCCCCCGGCGCCCGGCGGCUCGAGCCCGGGUAAGUGUAUAUAGUCUGCAUGCCGCCGGGCGCCAUGCCUGCAGGUCGACUCUAGAAAACAUG
- binding signal (PUM1 PUF domain R4-ARA): 1.69 log2 enrichment (interaction score)

Sequence: GGCUAGAACUAGUGGAUCCCCCGGCGCCCGGCGGCUCGAGCCCGGGUAAGUGCAAAUAGUCUGCAUGCCGCCGGGCGCCAUGCCUGCAGGUCGACUCUAGAAAACAUG
- binding signal (PUM1 PUF domain R6-TYR): 5.11 log2 enrichment (interaction score)

Sequence: GGCUAGAACUAGUGGAUCCCCCGGCGCCCGGCGGCUCGAGCCCGGGUAAGUGUGAAUAGUCUGCAUGCCGCCGGGCGCCAUGCCUGCAGGUCGACUCUAGAAAACAUG
- binding signal (PUM1 PUF domain R5-GVD): 5.11 log2 enrichment (interaction score)

Sequence: GGCUAGAACUAGUGGAUCCCCCGGCGCCCGGCGGCUCGAGCCCGGGUAAGUGUUAAUAGUCUGCAUGCCGCCGGGCGCCAUGCCUGCAGGUCGACUCUAGAAAACAUG
- binding signal (PUM1 PUF domain R5-RQV): 4.22 log2 enrichment (interaction score)
- binding signal (PUM1 PUF domain R5-LNT): 4.04 log2 enrichment (interaction score)
- binding signal (PUM1 PUF domain R5-RQW): 2.23 log2 enrichment (interaction score)

Sequence: GGCUAGAACUAGUGGAUCCCCCGGCGCCCGGCGGCUCGAGCCCGGGUAAGUUUAAAUAGUCUGCAUGCCGCCGGGCGCCAUGCCUGCAGGUCGACUCUAGAAAACAUG
- binding signal (PUM1 PUF domain R7-GVD): 2.75 log2 enrichment (interaction score)
- binding signal (PUM1 PUF domain R7-RPI): 2.52 log2 enrichment (interaction score)

Sequence: GGCUAGAACUAGUGGAUCCCCCGGCGCCCGGCGGCUCGAGCCCGGGUAAGUGAAAAUAGUCUGCAUGCCGCCGGGCGCCAUGCCUGCAGGUCGACUCUAGAAAACAUG
- binding signal (PUM1 PUF domain R6-QWG): 3.38 log2 enrichment (interaction score)
- binding signal (PUM1 PUF domain R6-HWC): 6.25 log2 enrichment (interaction score)

Sequence: GGCUAGAACUAGUGGAUCCCCCGGCGCCCGGCGGCUCGAGCCCGGGUAAGCGUAAAUAGUCUGCAUGCCGCCGGGCGCCAUGCCUGCAGGUCGACUCUAGAAAACAUG
- binding signal (PUM1 PUF domain R8-KRY): 3.46 log2 enrichment (interaction score)
- binding signal (PUM1 PUF domain R8-PRR): 4.08 log2 enrichment (interaction score)

Sequence: GGCUAGAACUAGUGGAUCCCCCGGCGCCCGGCGGCUCGAGCCCGGGUAAGUGUACAUAGUCUGCAUGCCGCCGGGCGCCAUGCCUGCAGGUCGACUCUAGAAAACAUG
- binding signal (PUM1 PUF domain R4-SRR): 4.09 log2 enrichment (interaction score)
- binding signal (PUM1 PUF domain R4-ARA): 2.79 log2 enrichment (interaction score)

Sequence: GGCUAGAACUAGUGGAUCCCCCGGCGCCCGGCGGCUCGAGCCCGGGUAAGUGUAAAUGGUCUGCAUGCCGCCGGGCGCCAUGCCUGCAGGUCGACUCUAGAAAACAUG
- binding signal (PUM1 PUF domain R1-RWQ): 2.2 log2 enrichment (interaction score)
